Data on 10 molecules can be found in PubChem BioAssay (Tox21).

Molecules are shown by their SMILES. “And” between values parts separate entries of the source, which are not always exact repeats. Equal entries are not always repeated. Results filed as inconclusive are left out. Some structures have more than one record in an assay (separate samples or runs), and their calls can disagree. The source made the active and inactive calls. Unless noted, calls follow the shape of the dose curve; as a rule, active = well fitted curve in the direction sought with a large enough effect in the repeat runs; inconclusive = weak or mixed curves; inactive = no such curve, though single readings can be large; an effect the other way counts as inactive or inconclusive.

A short description of assay [1]: qHTS assay to test for compound auto fluorescence at 460 nm (blue) in HEK293 cell free culture (AID 720681). In a few lines: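 Test compounds were pinned into cell-free culture medium (DMEM with 10% FBS) and fluorescence was read directly at Ex/Em 405/460 nm. Signals were expressed as fluorescence equivalents of triamterene, with DMSO vehicle as control.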
Assay [2] in a line: qHTS assay to test for compound auto fluorescence at 535 nm (green) in HEK293 cell free culture (AID 720682). Put shortly: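 Intrinsic compound fluorescence is measured in culture medium containing 10% FBS, with excitation at 485 nm and detection at 535 nm, referenced to fluorescein.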
The nature of assay [3]: qHTS assay to test for compound auto fluorescence at 590 nm (red) in HEK293 cell free culture (AID 720683). In a few lines:
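Tox21 10K library compounds were pinned into cell-free DMEM with 10% FBS and fluorescence was read at excitation 540 nm. Activity is expressed as Rose Bengal sodium equivalency.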

Assay [4] in a line: qHTS assay to test for compound auto fluorescence at 590 nm (red) in HepG2 cell free culture (AID 720684). In a few lines:
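Readout: intrinsic compound fluorescence at 590 nm emission after 540 nm excitation, scaled to Rose Bengal sodium. Matrix was cell-free MEM with 10% FBS; DMSO vehicle wells served as control.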
(In general: In qHTS, concentration-response curves come from the screen itself.)

A short description of assay [5]: qHTS assay to test for compound auto fluorescence at 460 nm (blue) in HepG2 cell free culture (AID 720685). In a few lines:
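Cell-free plates of MEM plus 10% FBS received 23 nL compound or DMSO vehicle; blue-channel (405/460 nm) intensity scored against triamterene as reference fluorophore.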

Assay [6] can be described thus: qHTS assay to test for compound auto fluorescence at 535 nm (green) in HepG2 cell free culture (AID 720686).
The nature of assay [7]: qHTS assay to test for compound auto fluorescence at 460 nm (blue) in HepG2 cells (AID 720687). In a few lines:
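Cells (2,000/well in MEM with 10% FBS) attached overnight at 37 C, then were exposed to compound or DMSO for 1 hr at 37 C, 5% CO2. Fluorescence read at Ex/Em 405/460 nm, expressed as triamterene-equivalent signal.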

A short description of assay [8]: qHTS assay to identify small molecule antagonists of the glucocorticoid receptor (GR) signaling pathway - cell viability counter screen (AID 720693). Also: nearly all actives have a fitted effect of over 55% in size. Also: potency is read from the fitted curve at half-maximal effect.
Assay [9] is described as follows: qHTS assay for identifying genotoxic compounds that show differential cytotoxicity against isogenic chicken DT40 cell lines with known DNA damage response pathways - Rev3 mutant cell line (AID 743014). Also: nearly all actives have a fitted effect of over 55% in size. Also: potency is read from the fitted curve at half-maximal effect.
The nature of assay [10]: qHTS assay to identify small molecule antagonists of the androgen receptor (AR) signaling pathway using the MDA cell line - cell viability counter screen (AID 743041; also: nearly all actives have a fitted effect of over 45% in size). Put shortly: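 qHTS viability read-out; MDA-kb2 AR-luc; R1881-stimulated; 16 h exposure at 37C, 0% CO2; CellTiter-Fluor, 30 min; fluorescence intensity.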
Assay [11] has as its target Glucocorticoid receptor (Homo sapiens) (UniProt P04150). Description: qHTS assay to identify small molecule agonists of the glucocorticoid receptor (GR) signaling pathway (AID 720691; active = well fitted activation curve with a large enough effect in the signal ratio in the repeat runs, not every such curve was filed as active; the % refers to the signal ratio; also: potency is read from the fitted curve at half-maximal effect). The note with it: GR-bla HeLa, beta-lactamase reporter ratio, 18 h; activation: at 62.4 µM (top of the series). Put shortly: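 Steps: seed GR-bla HeLa cells, incubate 4 h at 37 C/5% CO2; pin-transfer DMSO-dissolved compounds; incubate 18 h at 37 C; add LiveBLAzer B/G FRET substrate; after 2 h at room temperature, measure fluorescence.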

Assay [12] shares this target. The assay is described as follows: qHTS assay to identify small molecule antagonists of the glucocorticoid receptor (GR) signaling pathway (AID 720692; active = well fitted inhibition curve with a large enough effect in the signal ratio in the repeat runs, not every such curve was filed as active; the % refers to the signal ratio; also: potency is read from the fitted curve at half-maximal effect). Put shortly:
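Antagonism was scored as loss of dexamethasone-driven (5 nM final) reporter signal in HeLa cells bearing a glucocorticoid response element–beta-lactamase construct, after 18 h compound exposure at 37 C and 2 h FRET substrate loading.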

Assay [13] is described as follows: qHTS assay for identifying genotoxic compounds that show differential cytotoxicity against isogenic chicken DT40 cell lines with known DNA damage response pathways - wild type cell line (AID 743012). Also: nearly all actives have a fitted effect of over 60% in size. Also: potency is read from the fitted curve at half-maximal effect. In a few lines:
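Cytotoxicity in repair-proficient parental chicken DT40 cells serves as the comparator for Rad54/Ku70- and Rev3-deficient lines. Cells were exposed to compounds for 40 h at 37 C/5% CO2, and ATP-based luminescence (CellTiter-Glo) measured viability.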

Assay [14] is described as follows: qHTS assay for identifying genotoxic compounds that show differential cytotoxicity against isogenic chicken DT40 cell lines with known DNA damage response pathways - Rad54/Ku70 mutant cell line (AID 743015). Also: nearly all actives have a fitted effect of over 60% in size. Also: potency is read from the fitted curve at half-maximal effect.
Assay [15] in a line: qHTS assay to identify small molecule antagonists of the androgen receptor (AR) signaling pathway - cell viability counter screen (AID 743033; also: nearly all actives have a fitted effect of over 45% in size; also: potency is read from the fitted curve at half-maximal effect).
Assay [16] addresses Androgen receptor (Homo sapiens) (UniProt P10275). The assay is described as follows: qHTS assay to identify small molecule agonists of the androgen receptor (AR) signaling pathway using the MDA cell line (AID 743040; also: nearly all actives have a fitted effect of over 20% in size). Put shortly: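 Agonist activity is measured as luciferase luminescence in human MDA-kb2 cells whose MMTV reporter responds to both AR and GR. Compounds in DMSO incubate 16 h at 37C, 0% CO2, and ONE-Glo is read after 30 min.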

Assay [17] has the same target. Description: qHTS assay to identify small molecule antagonists of the androgen receptor (AR) signaling pathway using the MDA cell line (AID 743042; also: nearly all actives have a fitted effect of over 55% in size; also: potency is read from the fitted curve at half-maximal effect). In a few lines:
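MDA-kb2 cells (human breast carcinoma, stably carrying an MMTV-luciferase reporter responsive to AR and GR) were plated at 3,000 cells/well and preincubated 5 hr at 37C, then given compound plus R1881 agonist for 16 h. ONE-Glo luminescence was read.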

Sequence of Androgen receptor (Homo sapiens) (P10275 whole entry, looked up): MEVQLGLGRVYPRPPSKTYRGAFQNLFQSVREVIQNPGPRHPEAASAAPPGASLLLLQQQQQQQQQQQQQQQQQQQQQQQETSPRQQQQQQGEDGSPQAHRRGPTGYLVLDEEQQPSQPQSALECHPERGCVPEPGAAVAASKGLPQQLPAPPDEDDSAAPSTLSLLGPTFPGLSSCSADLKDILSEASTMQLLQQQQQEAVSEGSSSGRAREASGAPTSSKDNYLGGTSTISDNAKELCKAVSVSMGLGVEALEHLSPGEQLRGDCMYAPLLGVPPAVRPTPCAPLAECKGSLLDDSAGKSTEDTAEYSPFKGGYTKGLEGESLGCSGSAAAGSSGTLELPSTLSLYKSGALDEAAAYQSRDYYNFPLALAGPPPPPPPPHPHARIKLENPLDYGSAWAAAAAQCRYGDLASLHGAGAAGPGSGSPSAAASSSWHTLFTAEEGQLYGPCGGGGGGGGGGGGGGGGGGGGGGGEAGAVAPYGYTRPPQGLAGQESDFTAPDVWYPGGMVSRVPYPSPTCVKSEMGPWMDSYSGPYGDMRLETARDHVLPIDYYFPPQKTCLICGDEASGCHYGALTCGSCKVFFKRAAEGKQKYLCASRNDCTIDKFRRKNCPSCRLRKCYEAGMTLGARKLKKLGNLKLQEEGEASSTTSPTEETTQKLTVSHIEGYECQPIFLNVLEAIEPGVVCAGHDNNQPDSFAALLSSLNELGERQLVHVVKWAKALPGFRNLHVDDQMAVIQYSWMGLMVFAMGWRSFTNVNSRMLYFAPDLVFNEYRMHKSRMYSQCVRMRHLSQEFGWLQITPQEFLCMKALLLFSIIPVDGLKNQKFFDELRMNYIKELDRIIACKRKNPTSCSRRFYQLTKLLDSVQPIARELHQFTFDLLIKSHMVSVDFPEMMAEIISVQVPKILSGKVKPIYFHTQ
Sequence of Glucocorticoid receptor (Homo sapiens) (P04150 whole entry, looked up): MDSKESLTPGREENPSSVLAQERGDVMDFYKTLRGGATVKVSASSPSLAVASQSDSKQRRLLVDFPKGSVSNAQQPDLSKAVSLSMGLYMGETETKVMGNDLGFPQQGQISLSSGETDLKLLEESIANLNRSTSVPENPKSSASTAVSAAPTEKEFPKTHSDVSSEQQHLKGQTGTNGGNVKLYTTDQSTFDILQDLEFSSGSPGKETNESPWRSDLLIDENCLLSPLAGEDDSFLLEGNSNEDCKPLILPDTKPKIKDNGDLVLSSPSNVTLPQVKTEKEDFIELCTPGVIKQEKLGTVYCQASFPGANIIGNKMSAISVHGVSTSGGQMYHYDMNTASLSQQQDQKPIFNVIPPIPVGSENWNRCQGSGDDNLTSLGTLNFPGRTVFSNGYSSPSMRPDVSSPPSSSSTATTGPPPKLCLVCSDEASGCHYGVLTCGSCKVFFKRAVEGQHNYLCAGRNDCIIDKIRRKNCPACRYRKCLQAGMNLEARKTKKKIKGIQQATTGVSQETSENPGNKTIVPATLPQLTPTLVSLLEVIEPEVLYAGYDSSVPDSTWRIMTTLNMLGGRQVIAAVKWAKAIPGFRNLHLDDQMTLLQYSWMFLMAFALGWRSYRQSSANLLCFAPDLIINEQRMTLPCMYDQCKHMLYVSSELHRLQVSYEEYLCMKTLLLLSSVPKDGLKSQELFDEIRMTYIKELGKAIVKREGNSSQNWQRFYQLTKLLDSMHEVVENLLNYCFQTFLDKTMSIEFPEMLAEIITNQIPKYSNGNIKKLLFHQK

Take `CCCCC[C@H](O)/C=C/[C@H]1[C@H](O)CC(=O)[C@@H]1CCCCCCC(=O)O`: the Potency result in assay [1], in assay [2], in assay [3], in assay [4], in [6] and in assay [8] was “inactive” each time. Further, the Potency entry in assay [9] and in assay [10] was “inactive” each time. The result in [5] and in [7] was inactive.
For the molecule `CC1(C)N=C(N)N=C(N)N1c1ccc(Cl)cc1`, the Potency result in [1], in assay [2], in assay [3], in [4], in assay [6] and in assay [11] was “inactive” throughout. The Potency result in assay [12], in assay [8] and in assay [10] was “inactive” each time. Also, in assay [7], the result was inactive. The Potency was 422 nM (active) in [13], 422 nM (active) in assay [9] and 1.19 µM (active) in assay [14].
As for `CO[C@H]1C[C@@H]2CC[C@@H](C)[C@@](O)(O2)C(=O)C(=O)N2CCCC[C@H]2C(=O)O[C@H]([C@H](C)C[C@@H]2CC[C@@H](OCCO)[C@H](OC)C2)CC(=O)[C@H](C)/C=C(\C)[C@@H](O)[C@@H](OC)C(=O)[C@H](C)C[C@H](C)/C=C/C=C/C=C/1C`, the Potency entry in assay [1], in assay [2], in assay [4], in assay [6], in assay [11] and in assay [15] was “inactive” in each case. In assay [16], the Potency entry is “inactive”. In addition, the molecule was classed as inactive in assay [5] and in assay [7]. Moreover, the Potency in assay [12] was 7.56 µM (active); in assay [8] it was 23.9 µM (active); in assay [13], 9.4 nM (active); in [9], 7.5 nM (active); in assay [14], 0.0168 µM (active); in [17], 23.7 µM (active).
As for `CCNC(=O)[C@@H]1CCCN1C(=O)[C@H](CCCN=C(N)N)NC(=O)[C@H](CC(C)C)NC(=O)[C@@H](Cc1c[nH]c2ccccc12)NC(=O)[C@H](Cc1ccc(O)cc1)NC(=O)[C@H](CO)NC(=O)[C@H](Cc1c[nH]c2ccccc12)NC(=O)[C@H](Cc1cnc[nH]1)NC(=O)[C@@H]1CCC(=O)N1`, the Potency result in [1], in [2], in assay [3], in assay [4] and in assay [6] was “inactive” throughout. For the same molecule, the molecule was called inactive in [5] and in assay [7]. In addition, the Potency in assay [8] is 19 µM (active); in assay [13], 841 nM (active); in assay [14] it was 1.06 µM (active); in assay [15], 23.9 µM (active).
On to `CS(=O)(=O)NC(=O)CCC/C=C\C[C@H]1C(=O)C[C@@H](O)[C@@H]1/C=C/[C@H](O)COc1ccccc1`, for which the Potency result in [1], in [2], in [3], in assay [4], in assay [6] and in assay [11] was “inactive” in each case. The Potency entry in assay [8], in assay [13], in assay [9], in [14], in [15] and in assay [10] was “inactive” each time. Besides, the result in assay [7] was inactive.
On to `CN(C)C(=O)CCSC(SCCC(=O)O)c1cccc(/C=C/c2ccc3ccc(Cl)cc3n2)c1` (stereo not drawn), for which the Potency result in assay [1], in assay [2], in [3], in assay [4], in assay [6] and in [11] was “inactive” each time. For the same molecule, the Potency result in [15], in assay [16] and in assay [17] was “inactive” in each case. Further, the molecule was called inactive in assay [5] and in [7]. In assay [12], the Potency was 8.49 µM (active).
For `CC1(S(=O)(=O)O)CC(=O)c2ccccc2C1=O` (stereo not drawn), the Potency entry in [1], in [2], in assay [3], in assay [4], in assay [6] and in assay [8] was “inactive” each time. For the same molecule, the Potency entry in [16] is “inactive”. Besides, the molecule was called inactive in assay [5] and in assay [7]. Moreover, the Potency was 9440 nM (active) in assay [13], 11900 nM (active) in [9], 11.9 µM (active) in [14] and 29.8 µM (active) in [17].
Consider `CO[C@@H]1[C@@H](O[C@@H]2O[C@H](C)[C@@H](O[C@H]3C[C@@](C)(O)[C@@H](OC(=O)CC(C)C)[C@H](C)O3)[C@H](N(C)C)[C@H]2O)[C@@H](CC=O)C[C@@H](C)[C@@H](O)/C=C/C=C/C[C@@H](C)OC(=O)C[C@H]1O`, for which the Potency entry in [1], in assay [2], in assay [3], in [4], in assay [6] and in assay [12] was “inactive” throughout. Moreover, the Potency result in assay [8], in [15] and in assay [10] was “inactive” throughout. In addition, the call in assay [5] and in assay [7] was inactive. Besides, the Potency in [11] was 4.25 µM (active) and inactive; in assay [13] it was 2.66 µM (active) and 3.76 µM (active); in assay [9], 5.96 µM (active) and 7.5 µM (active); in [14], 6.68 µM (active) and 9.44 µM (active).
In the case of `CCOC(=O)[C@H](CS)NCCN[C@@H](CS)C(=O)OCC`, the Potency result in [1], in assay [2], in assay [3], in [4], in assay [6] and in [11] was “inactive” in each case. Further, the Potency entry in assay [12], in assay [8], in assay [9] and in assay [15] was “inactive” throughout. Further, the molecule was classed as inactive in assay [5] and in assay [7].
Regarding `CC(C)CN(C[C@@H](O)[C@H](Cc1ccccc1)NC(=O)O[C@H]1CO[C@H]2OCC[C@H]21)S(=O)(=O)c1ccc(N)cc1`, the Potency entry in assay [1], in assay [2], in assay [3], in assay [4], in [6] and in [11] was “inactive” in each case. For the same molecule, the Potency entry in assay [12], in assay [8], in [9], in assay [15] and in [10] was “inactive” throughout. The call in assay [5] and in assay [7] was inactive. In addition, in [14], the Potency is 29.8 µM (active).
